MCF10A rereplic = DNA re-replication induction in MCF 10a cells | MCF 10A DNA re-replication, Hoechst nuclear intensity, 48 h | hit rate 2.9% among 350,000 | Potency, µM (top dose mostly 46.1 µM), for inactives: top-dose activity, positive = re-replication, most hits filed as activators | AID 624296; further: % of control where 0% means no effect; nearly all actives have a fitted effect of over 50% in size
SW480 rerep = inducers of DNA re-replication in SW480 colon cancer cells; SW480 DNA re-replication, Hoechst DNA content imaging, 48 h; AID 624297; Potency, µM (series often up to 46.1 µM), for inactives: top-dose re-replication activation, hits mostly activators; hit rate 1.8% among 340,000; further: % of control where 0% means no effect; nearly all actives have a fitted effect of over 55% in size
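SW480 cells exposed to compounds for 48 hr at 37 C, 5% CO2, then Hoechst-stained 40 min. Nuclear DNA content imaged by fluorescence scanning (405 nm excitation, 500-530 nm emission); re-replication scored as increased high-intensity nuclei.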
PINK1 expr mod = changes PINK1 expression | hit rate 0.2% among 410,000 | AID 624263 | Potency, µM (highest dose often 76.6 µM), for the others: at the top dose activation (PINK1 increase), most hits filed as activators | PINK1 immunofluorescence, high-content cytometry, 24 h; active means well fitted activation curve with a large enough effect; inconclusive means small, poorly fitted or top-dose-only effect; cell line not stated here; further: % of control where 0% means no effect; nearly all actives have a fitted effect of over 65% in size
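Readout is PINK1 immunofluorescence, quantified alongside mitochondrial, cell and nuclear markers by laser-scanning microplate cytometry. Cells from a stable line were exposed to compound titrations (5 concentrations) for 24 hours, with CCCP controls.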
KB-3-1 tox = KB-3-1 parental cell cytotoxicity | Potency, µM (doses to about 46.1 µM), most hits filed as cytotoxic | hit rate 1.4% among 400,000 | AID 1347075 | KB-3-1 viability, CellTiter-Glo ATP luminescence, 72 h; further: on the % scale 0 is the no-effect control and ±100 the full control effect; nearly all actives have a fitted effect of over 60% in size
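KB-3-1 parental drug-naive adenocarcinoma cells in DMEM/10% FBS, incubated 72 h at 37 C with pin-transferred compounds across a concentration series. Viability by CellTiter-Glo luminescence; concentration-response curves fitted after normalization.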
12-LOX inh = blocks human arachidonate 12S-lipoxygenase; P18054; purified 12hLO, xylenol orange hydroperoxide absorbance; Potency, µM (series often up to 108 µM), inactives show at the highest dose activity change, negative = inhibition, most hits filed as inhibitors; hit rate 1.1% among 580,000; further: on the % scale 0 is the no-effect control and ±100 the full control effect
Target sequence (P18054 whole entry, looked up): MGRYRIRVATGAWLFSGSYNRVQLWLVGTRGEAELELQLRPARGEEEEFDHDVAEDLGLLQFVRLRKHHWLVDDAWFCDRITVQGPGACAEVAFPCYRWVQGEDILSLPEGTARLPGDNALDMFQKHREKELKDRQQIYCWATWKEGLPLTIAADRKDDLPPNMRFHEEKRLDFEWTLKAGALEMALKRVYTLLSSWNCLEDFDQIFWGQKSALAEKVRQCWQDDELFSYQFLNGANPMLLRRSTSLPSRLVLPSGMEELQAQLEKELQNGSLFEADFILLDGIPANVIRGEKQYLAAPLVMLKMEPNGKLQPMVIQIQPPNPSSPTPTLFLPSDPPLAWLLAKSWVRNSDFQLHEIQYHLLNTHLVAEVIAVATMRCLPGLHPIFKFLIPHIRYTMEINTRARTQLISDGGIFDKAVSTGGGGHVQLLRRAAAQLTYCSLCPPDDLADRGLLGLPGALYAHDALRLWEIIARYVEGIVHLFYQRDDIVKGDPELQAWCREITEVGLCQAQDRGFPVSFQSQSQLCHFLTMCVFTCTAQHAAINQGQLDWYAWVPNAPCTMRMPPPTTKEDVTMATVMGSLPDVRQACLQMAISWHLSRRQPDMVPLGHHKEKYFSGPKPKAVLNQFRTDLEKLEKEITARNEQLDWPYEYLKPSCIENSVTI
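Hydroperoxide product was detected by ferrous iron/xylenol orange as the 573 to 405 nm absorbance ratio. Arachidonic acid at 40 uM (final) was turned over for 30 min at room temperature by 150 nM human 12hLO, pH 7.0 Hepes buffer, after 15 min compound preincubation.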
KB-V1 cytotox = KB-V1 MDR subline cytotoxicity. AID 1347076. KB-V1 MDR cells viability, CellTiter-Glo, 72 h. Potency, µM (series often up to 46.1 µM), actives largely listed as cytotoxic. hit rate 3.4% among 400,000; further: on the % scale 0 is the no-effect control and ±100 the full control effect; nearly all actives have a fitted effect of over 60% in size
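Cytotoxicity via CellTiter-Glo luminescence after 72 h compound exposure at 37 degrees C. Cells: drug-selected KB-V1 line, DMEM phenol-red free plus 10% FBS. Compounds tested at multiple concentrations; normalized data fitted to concentration-effect curves.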
* = called active by the depositor; i = inactive; ? = inconclusive; / = no result given; [ ] = dose if it differs, or a comment. An excerpt weighted towards active compounds, which were near 5.8% of everything screened. Unless noted, the call rests on the fitted dose curve; in most records, active means well fitted curve in the direction sought with a large enough effect; inconclusive means small, poorly fitted or top-dose-only effect, or another doubt; inactive means no such curve, though single readings can be large; an effect the other way counts as inactive or inconclusive. Potency means the concentration at half of the fitted maximal effect.

SMILES	MCF10A rereplic	SW480 rerep	PINK1 expr mod	KB-3-1 tox	12-LOX inh	KB-V1 cytotox
c1csc(-c2cc(CSc3nnc(-c4ccncc4)o3)no2)c1	/	/	/	/	-5%	/
O=C(Nn1c(COc2ccccc2)nc2ccccc2c1=O)C(Cl)(Cl)Cl	?	18µM*	3%	i	?	i
COC(=O)c1ccc2c(=O)n(-c3ccccc3F)c(=S)[nH]c2c1	5%	-2%	5%	?	410%	18µM*
O=[N+]([O-])c1ccc(S(=O)(=O)CC2CSc3nc4ccccc4n32)cc1 (centres undefined)	12%	?	0%	1.8µM*	6%	2.6µM*
CCC/C(O)=C1\C(=O)CC(c2ccccc2)CC1=NCCc1c(C)[nH]c2ccccc12 (centres undefined)	2%	3%	1%	i	32%	i
CCS(=O)(=O)N1CCCN(Cc2ccncc2)C(c2ccccc2)CC(=O)NCC1 (centres undefined)	/	/	/	/	16%	/
COc1cc(OC)cc(C(=O)N2CCC(Cc3nc(-c4ccc(F)cc4)no3)CC2)c1	/	/	/	/	-13%	/
CCCCCNC(=O)C(c1cccc2ccccc12)n1c(=O)c(-c2ccco2)nc2ccccc21 (centres undefined)	/	/	/	i	10µM*	i
CCCNC(=O)CN(C1CCCCC1)S(C)(=O)=O	1%	1%	-2%	i	72%	i
CCCn1nc(C(=O)OCCOc2ccc(OC)cc2)c2ccccc2c1=O	/	/	/	/	36%	/
O=C(NCC(=O)N1CCN(S(=O)(=O)c2ccccc2F)CC1)c1ccc2c(c1)OCO2	?	?	2%	i	0%	i
COc1cccc(OC)c1OCCNCCO	-1%	-1%	-1%	i	9%	i
Cc1cccc(NC(=O)c2cc3n(n2)C(C(F)(F)F)CC(c2ccc4c(c2)OCO4)N3)c1 (centres undefined)	3%	9%	1%[38.3 µM]	i	?	12µM*
O=C(CCOc1cccc(Br)c1)Nc1ccc(F)c(S(=O)(=O)N2CCOCC2)c1	?	11%	1%	i	-16%	23µM*
Cc1cccc2cc(C#N)c(NCCNS(=O)(=O)c3ccc4c(c3)OCCO4)nc12	?	16µM*	-2%[38.3 µM]	i	0%	23µM*
COc1ccc2cc(C(=O)OC(C)C(N)=O)c(C)nc2c1 (centres undefined)	/	/	/	/	31%	/
COc1cc(C(=O)OC2CC3CCC2(C)C3(C)C)ccc1OC(C)=O (centres undefined)	15µM*	?	4%	i	28%	?
COc1ccc(OC)c(-c2nnc3n2N=C(c2ccc(OC)c(OC4CCOC4)c2)CS3)c1 (centres undefined)	?	?	3%	0.12µM*	-15%	?
Cc1cc(NC(=S)Nc2ccc(C)c(Cl)c2)n[nH]1	0%	10%	2%	?	14µM*	i
COc1ccc(-c2nnc3n2N=C(C)CS3)cc1	1%	-6%	2%	i	-15%	i
CCOc1ccccc1NC(=S)Nc1ncccc1C	18µM*	?	6%	18µM*	11µM*	21µM*
CCOC(=O)N1CCN(C(=O)c2ccc(N3CCCCS3(=O)=O)cc2Cl)CC1	/	/	/	/	12%	/
CC12CC3CC(C)(C1)CC(C(=O)NC1CCCC1)(C3)C2	/	/	/	/	33%	/
CCCCSc1nnc(CNC(=O)C23CC4CC(CC(C4)C2)C3)n1Cc1ccccc1	?	13%	?	?	1%	2.6µM*
Cc1cc2oc(=O)cc(CN3CCN(C(=O)C4COc5ccccc5O4)CC3)c2cc1C (centres undefined)	/	/	/	/	-25%	/
SMILES	MCF10A rereplic	SW480 rerep	PINK1 expr mod	KB-3-1 tox	12-LOX inh	KB-V1 cytotox
COCCOC(=O)c1c(C)oc2ccc(NS(=O)(=O)c3cccs3)cc12	5%	7%	-3%	i	-15%	i
c1ccc2c(c1)CCN(Cc1ccc3c(c1)CNCCO3)C2	/	/	/	/	40%	/
O=C(NCc1ccccc1OC(F)(F)F)C1CCN(S(=O)(=O)/C=C/c2ccccc2)CC1	/	/	/	/	3%	/
O=S(=O)(c1ccc(NC(=S)Nc2ccc(OC(F)F)cc2)cc1)N1CCOCC1	1%	-6%	2%	i	?	23µM*
Cc1ccc(CCNC(=O)c2cc3sccc3n2Cc2ccc(C)cc2)cc1	/	/	6%	i	-22%	i
COc1cc(Nc2nc(SCC(=O)c3ccc(Br)cc3)nc3ccccc23)cc(OC)c1	/	/	4%	/	0%	/
COc1ccc(NC(=O)c2c(N)no[n+]2[O-])cc1	?	1%	2%	?	-16%	i
C=CCNC(=S)NNC(=O)c1ccc(OCC(C)C)cc1	-2%	18µM*	1%[38.3 µM]	i	14%	i
O=C(CN1CCN(C(=O)C2CC2)CC1)Nc1cc(C(F)(F)F)cc(C(F)(F)F)c1	5%	-2%	-2%	i	320%	21µM*
O=C(Cn1ncc2ccccc2c1=O)NC1CCCc2c1[nH]c1ccccc21 (centres undefined)	/	/	/	/	28µM*	/
O=C1C=CC2(C=C1)O[C@H](Cc1ccccc1)[C@@H](Cc1ccccc1)O2	?	0.92µM*	-6%	?	0%	16µM*
COc1ccc(OC)c(NC(=O)C2=C(C)Nc3ncnn3C2c2cccs2)c1 (centres undefined)	1%	1%	1%	i	-4%	i
COc1cc(NC(=O)c2cccc(C)c2)ccc1NC(=O)c1cc2ccccc2o1	2.6µM*	15%	9%	i	5%	i
CCN(CC)c1nc(SCCOC(=O)Nc2ccccc2)nc(N(CC)CC)n1	9.2µM*	3%	5%[38.3 µM]	i	-15%	21µM*
O=C(O)c1cc(S(=O)(=O)O)cc(Nc2c3ccccc3nc3ccccc23)c1O	-15%	5.2µM*	0%	i	-8%	i
CC(=O)n1cc(C(C[N+](=O)[O-])SCCN)c2ccccc21 (centres undefined)	5.2µM*	6.5µM*	-5%	?	/	?
Cc1cccc(NC(=O)c2cccc(S(=O)(=O)Nc3c(C)n(C)n(-c4ccccc4)c3=O)c2)c1	0%	-2%	1%	i	-1%	15µM*
CCC(=O)Nc1cccc(-c2nc3cc(OC)ccc3o2)c1	/	/	/	/	-1%	/
Cc1ccc(NC(=O)COC(=O)c2cccc(O)c2)c(Cl)c1	/	/	/	/	-20%	/
CC(Sc1nnc(CN2CCCC2)n1Cc1ccccc1)C(=O)Nc1ccc(F)c(F)c1F (centres undefined)	25%	-3%	4%	i	32%	1µM*
CCc1nc(Nc2ccc3c(c2)OCO3)c2oc3ccccc3c2n1	?	8%	10%	i	-3%	?
N#CC1=C(N)C2=CCCC[C@H]2[C@H](c2ccc(Br)cc2)C1(C#N)C#N	16µM*	?	6%	i	/	i
COc1cc(NC(=O)Cn2nc(C(F)(F)F)c(Br)c2C)cc([N+](=O)[O-])c1	0%	-5%	?	i	-6%	18µM*
Cc1ccc(S(=O)(=O)NNC(=O)C(=O)NNS(=O)(=O)c2ccc(C)cc2)cc1	3%	-4%	0%	i	-10%	i

Screens deposited in PubChem BioAssay by National Center for Advancing Translational Sciences (NCATS).
